High-throughput results: PubChem BioAssay, several laboratories
This is a sample that favours compounds with a hit; in the whole collection about 32% have one here.
CYP2C9 activ: CYP2C9 (human) activation; actives 1.4% (n = 96,000); AID 1024; P11712; recombinant CYP2C9, luciferin-H conversion, luminescence; stronger effect = higher value; factor 1 = untreated enzyme, 0 = blocked; activation factor at 5 µM;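 active means activation factor of 2 or more for CYP2C9 at a 5 µM dose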;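 further: 0 = sulfaphenazole-blocked wells and 1 = vehicle-only wells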
Target sequence (P11712 whole entry, looked up): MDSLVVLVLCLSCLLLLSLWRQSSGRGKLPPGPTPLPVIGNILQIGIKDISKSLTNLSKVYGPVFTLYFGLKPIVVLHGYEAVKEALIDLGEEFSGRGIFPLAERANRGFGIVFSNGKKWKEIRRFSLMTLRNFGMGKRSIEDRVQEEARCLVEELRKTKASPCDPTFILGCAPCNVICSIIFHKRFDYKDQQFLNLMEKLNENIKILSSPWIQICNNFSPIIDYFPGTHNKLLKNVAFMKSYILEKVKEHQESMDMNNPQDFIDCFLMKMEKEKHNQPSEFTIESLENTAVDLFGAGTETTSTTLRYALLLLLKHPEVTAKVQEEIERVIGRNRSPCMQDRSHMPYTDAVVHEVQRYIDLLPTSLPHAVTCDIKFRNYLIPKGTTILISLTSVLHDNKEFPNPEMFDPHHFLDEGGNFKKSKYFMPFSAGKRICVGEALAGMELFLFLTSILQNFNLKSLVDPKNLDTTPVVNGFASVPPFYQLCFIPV
CYP2C19 act: increases human CYP2C19 enzyme activity | 96,000 tested, under 10 active | recombinant CYP2C19, luciferin-H EGE luminescence; stronger effect = higher value; 0 = fully inhibited enzyme, 1 = untreated enzyme | P33261 | activation factor at 5 µM | AID 1025;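 active means activation factor of at least 2 at 5 µM in the primary screen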;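 further: 0 = wells with 2.5 mM tranylcypromine and 1 = vehicle-only wells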
PostGolgi yeast: growth inhibition of a yeast mutant, post-Golgi transport screen | post-Golgi transport phenotypic cell assay | inhibition, % at 10 µM | actives 0.9% (n = 98,000);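 further: yeast cells grown in 1536-well plates; yeast grown about 18 h at 30C before absorbance read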
CYP2C9 inh: human CYP2C9 inhibition; P11712; CYP2C9 Supersomes, luciferin-H conversion, luminescence; inhibition, % at 5 µM; actives 20% (n = 96,000); AID 777;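 active means blocking of liver enzyme CYP2C9 beyond about 50% at 5 µM, limit read from the data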
PostGolgi ctrl: yeast control strain growth, post-Golgi counter-screen. efflux-deficient yeast background strain, growth absorbance A615, 16 h. inhibition, % at 10 µM. AID 738. actives 5% (n = 98,000)
CYP2C19 inh: inhibitors of human CYP2C19. CYP2C19 Supersomes, luciferin-H EGE luminescence, 30 min. inhibition, % at 5 µM. P33261. actives 21% (n = 96,000);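 active means CYP2C19 inhibition above a set limit at 5 µM in the primary screen, cut at about 50% in these data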;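 further: plate controls were negative control wells for no effect and 2.5 mM tranylcypromine positive control for full effect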
The depositor's hits bear a star; / = no result given. Unless noted, no stated cut-off is given here; in the data, active means inhibition above about 30%; inactive means the rest.

SMILES	CYP2C9 activ	CYP2C19 act	PostGolgi yeast	CYP2C9 inh	PostGolgi ctrl	CYP2C19 inh
O=c1c2ccccc2c(-c2ccc(Cl)cc2)nn1-c1ccccc1	0.7	0.8	6	26	40*	20
CCS(=O)(=O)CCSc1nc2ccccc2o1	0.8	1	-9	15	13	4
CCOc1ccc(C/C(N)=N/n2cnnc2)cc1	1.1	1.1	14	-7	4	-7
CC(C)CC(NC(=O)C1CCCCC1)C(=O)NCc1ccccn1 (configuration not stated)	1.1	1	-1	-14	22	-4
Cc1ccc(-n2c(=O)cc(NCc3cccnc3)[nH]c2=O)cc1	0.9	0.9	3	8	25	11
FC(F)(F)C1=CC(c2ccccc2)=NCCN1	1	1	6	-3	-2	2
Cn1cccc1C(=O)OCC(=O)Nc1cc(C(C)(C)C)nn1-c1ccccc1	0.5	0.9	-23	50	21	9
C/C(=N\N1CCN(C2c3ccccc3-c3ccccc32)CC1)c1ccncc1	0.5	0.2	4	52*	7	77*
C=CCn1c(=O)c2ccccc2n2c(SCc3nnc(-c4ccccc4Br)o3)nnc12	0.4	0.3	1	64*	13	66*
Cc1onc(-c2ccccc2)c1C(=O)Nc1sc2c(c1C#N)CCC(C)C2 (configuration not stated)	0.1	0.8	-7	92*	25	21
CC1(C)CNC(=O)C=C(c2ccccc2)C1	1.2	1	-14	-23	2	3
COc1cccc(CNn2cnnc2)c1OCc1ccccc1F	0.7	0.2	2	30	-3	76*
CC1CN(Cc2cc(=O)n3ccsc3n2)CC(C)O1 (configuration not stated)	0.9	0.9	-12	8	4	6
Cc1nc2ccccc2n1-c1nc(-c2ccco2)cc(C(F)(F)F)n1	0.5	1	21	46	11	-1
COc1ccc(-c2nc(NC(=O)CSc3nnc(C)s3)ns2)cc1	0.9	0.9	-8	10	11	10
Nc1cccc(-c2nc3ccc(N)cc3s2)c1	0.4	0.2	18	58*	7	80*
CCCc1cc(=O)[nH]c(SCc2ccc(Cl)cc2)n1	0.3	0.1	-8	72*	25	86*
COc1cc(C)c(S(=O)(=O)n2nnc3ccccc32)cc1C	1.3	1.2	-2	-32	-6	-20
COc1cccc(C(=O)O/N=C(\N)c2ccncc2)c1	0.3	0.2	16	70*	1	82*
Cc1nc2ncnn2c(C)c1Cc1c(Cl)cccc1Cl	0.7	0.4	6	30	1	62*
O=C(Nc1nnc(-c2cccs2)o1)c1cccc(C(F)(F)F)c1	0.4	0.9	73*	59*	36*	10
COC(=O)CNC(=O)c1c(C)cc(=O)oc1C	1.3	1	-3	-30	5	4
CCc1nnc(NC(=O)CSc2nnnn2-c2cccc(C(=O)OC)c2)s1	0.3	0.7	-1	68*	24	33
Cn1c(CNC(=O)c2ccc(Cl)cc2)nnc1SCC(=O)Nc1sc2c(c1C#N)CCCC2	1	1	0	0	-8	2
Cc1c(C#N)c2ccccc2n1CC(=O)NC(C)c1ccccc1 (configuration not stated)	0.4	0.1	2	59*	22	87*
SMILES	CYP2C9 activ	CYP2C19 act	PostGolgi yeast	CYP2C9 inh	PostGolgi ctrl	CYP2C19 inh
COc1ccc(C2(C(F)(F)F)NC(=O)N(C)C(=O)N2C)cc1 (configuration not stated)	1	0.9	2	-4	-6	12
Cc1ccc(C)c(N(C(=O)Cc2cccs2)C(C(=O)NC2CCCC2)c2ccc(C)o2)c1 (configuration not stated)	0.3	1.1	-12	73*	3	-7
Cc1ccc2[nH]c3c(N4CCc5ccccc5C4)ncnc3c2c1	0.9	0.9	-40	8	43*	11
COc1ccc(OC)c(N2C(=O)[C@@H]3C(c4ccccc4Cl)=NO[C@@H]3C2=O)c1	0.8	0.9	-20	20	1	13
COc1ccc(S(=O)(=O)Cc2ccc(C(=O)N3CCc4ccccc4C3)o2)cc1	0.5	0.1	7	53*	-2	89*
O=C(O)CC(=O)Nc1ccccc1C(=O)O	1.2	1	-4	-22	1	-3
CCCC(=O)NCc1nc2ccccc2n1C	1.2	1.1	0	-21	4	-14
COc1ccc(S(=O)(=O)N2CCCC(C(=O)NCCC3=CCCCC3)C2)cc1 (configuration not stated)	1.5	1.1	1	-46	4	-9
